Bioassay records: PubChem, Sanford-Burnham Center for Chemical Genomics
Compounds with a hit are over-represented: about 28% of the library has one in this group of screens.
CYP2C19 activ: activators of human cytochrome P450 2C19 | AID 1025 | P33261 | recombinant CYP2C19, luciferin-H EGE luminescence; stronger effect = higher value; 0 = fully inhibited enzyme, 1 = untreated enzyme | activation factor at 5 µM | 96,000 tested, under 10 active;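 active = activation factor of at least 2 at 5 µM in the primary screen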
Target sequence (P33261 whole entry, looked up): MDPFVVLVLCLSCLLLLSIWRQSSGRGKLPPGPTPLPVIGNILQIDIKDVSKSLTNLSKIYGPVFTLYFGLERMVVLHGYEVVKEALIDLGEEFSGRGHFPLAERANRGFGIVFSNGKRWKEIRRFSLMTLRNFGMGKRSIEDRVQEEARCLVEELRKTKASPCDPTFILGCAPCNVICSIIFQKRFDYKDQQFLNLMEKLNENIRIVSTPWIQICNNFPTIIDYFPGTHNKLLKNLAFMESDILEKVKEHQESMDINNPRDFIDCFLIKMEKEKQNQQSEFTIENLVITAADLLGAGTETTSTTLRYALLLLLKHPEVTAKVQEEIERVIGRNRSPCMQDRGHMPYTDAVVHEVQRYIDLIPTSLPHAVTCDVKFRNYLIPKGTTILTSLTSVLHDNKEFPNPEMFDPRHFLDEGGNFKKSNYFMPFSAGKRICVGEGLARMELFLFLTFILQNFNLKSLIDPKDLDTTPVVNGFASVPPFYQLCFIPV
Mac1 fbg enh: enhancers of human CD11b/CD18 binding to fibrinogen; P05107+P11215; K562 CD11b/CD18 adhesion to fibrinogen, ATPlite luminescence; activation, % at 10 µM; actives 0.07% (n = 93,000);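 active = 10 µM primary screen giving 50% or more activity, confirmed by 40% or more on retest at that dose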
CYP2C9 activ: CYP2C9 (human) activation; recombinant CYP2C9, luciferin-H conversion, luminescence; stronger effect = higher value; factor 1 = untreated enzyme, 0 = blocked; actives 1.4% (n = 96,000); P11712; activation factor at 5 µM;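 active = activation factor of 2 or more for CYP2C9 at a 5 µM dose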
CYP2C9 inh: human CYP2C9 inhibition | CYP2C9 Supersomes, luciferin-H conversion, luminescence | inhibition, % at 5 µM | actives 20% (n = 96,000);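 active = blocking of liver enzyme CYP2C9 beyond about 50% at 5 µM, limit read from the data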
CYP2C19 inh: human CYP2C19 inhibition | CYP2C19 Supersomes, luciferin-H EGE luminescence, 30 min | actives 21% (n = 96,000) | P33261 | inhibition, % at 5 µM;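 active = CYP2C19 inhibition above a set limit at 5 µM in the primary screen, cut at about 50% in these data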
CD11b adhes inh: CD11b/CD18-fibrinogen binding inhibition. K562 CD11b/CD18 adhesion to fibrinogen, ATPlite luminescence; Mn2+ added to activate the integrin. actives 0.54% (n = 93,000). inhibition, % at 10 µM. P05107+P11215;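 active = primary inhibition of 50% or more at 10 µM, then 40% or more on retest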
Numbers stand for hits; 0 = inactive; - = not tested or not shown.

SMILES	CYP2C19 activ	Mac1 fbg enh	CYP2C9 activ	CYP2C9 inh	CYP2C19 inh	CD11b adhes inh
COc1cccc(C(=O)N2CCCc3ccccc32)c1	0	0	0	0	86.8	0
CC(=O)Nn1c(C)nnc1-n1nc(C)cc1C	0	0	0	0	0	0
Cc1ccc(CNC(=O)CCSCCC(=O)NCc2ccc(C)cc2)cc1	0	0	0	70	0	0
Cc1cc(C)nc(NS(=O)(=O)c2ccc(NC(=O)c3cccs3)cc2)n1	0	0	0	0	0	0
Cc1nc2sc(C(c3cccc(F)c3)N3CCC(C)CC3)c(O)n2n1 (centres undefined)	0	0	0	0	80	0
COc1ccccc1OCc1ccc(C(=O)Nc2ccncc2)o1	0	0	0	98	100	0
CCCN(CC1CC1)C(=O)COC(=O)c1[nH]c(C)c(C(=O)OCC)c1C	0	0	0	0	60.5	0
Cc1ccccc1C(=O)N1CCCN(C(=O)c2ccccc2C)CC1	0	0	0	0	58	0
COC(=O)c1cccnc1N1CCN(c2ccccc2F)CC1	0	0	0	0	82	0
CCOc1ccc(CCNC(=O)CN2CCN(Cc3ccccc3C)C2=O)cc1OCC	0	0	0	0	0	0
COCc1nnc(NC(=O)CSCc2ccccc2)s1	0	-	0	0	0	-
CCOC(=O)c1ccc(N2C(=O)C3C(C2=O)C(C(=O)c2ccc(Cl)cc2)N2CCCC32)cc1 (centres undefined)	0	0	0	0	0	0
CS(=O)(=O)N(CC(=O)NCCSc1ccccc1)c1ccc2c(c1)OCO2	0	0	0	64	76	0
COc1ccc(OC)c(NC(=O)CSc2nc(C)cs2)c1	0	-	0	53.8	84.1	-
COc1cc(NC(=O)COc2cccc(OC)c2)cc(OC)c1	0	0	0	0	88	0
COc1cc(/C=N/NC(=O)c2cccnc2)ccc1OCC(=O)N1CCOCC1	-	0	-	-	-	0
CCS(=O)(=O)NCCc1csc(-c2cccnc2)n1	0	0	0	0	0	0
CN1CCN(C(=O)c2cccc(S(=O)(=O)N3CCCCC3)c2)CC1	0	0	0	0	0	0
CCCS(=O)(=O)c1nc(S(=O)(=O)c2ccc(C)cc2)c(NCc2ccco2)s1	-	0	-	-	-	0
c1cc(-c2noc(CC3CCCCC3)n2)ccn1	0	0	0	77	99	0
CN(C)S(=O)(=O)Nc1ccccc1C(N)=O	0	0	0	0	0	0
COc1ccc(S(=O)(=O)Nc2ccc(CC#N)cc2)cc1	0	0	0	85	100	0
COc1cccc(CNC(=O)C2CCN(S(=O)(=O)c3cccs3)CC2)c1	0	0	0	0	0	0
CCOC(=O)CSc1nnc(SCCN2C(=O)c3ccccc3C2=O)s1	0	0	0	83	0	0
Cc1ccc(S(=O)(=O)N2CCN(Cc3cc(C(C)C)ccc3O)CC2)cc1	0	0	0	51	0	0
SMILES	CYP2C19 activ	Mac1 fbg enh	CYP2C9 activ	CYP2C9 inh	CYP2C19 inh	CD11b adhes inh
CCOC(=O)N1CCC(NC(=O)c2csc3c2CCCC3)CC1	0	0	0	0	0	0
CC(=O)N1CCc2cc(S(=O)(=O)NC(CC(C)C)C(=O)Nc3cc(C(=O)O)ccc3C)ccc21 (centres undefined)	0	-	0	0	0	-
CC(C)N(C(=O)c1ccccc1-c1ccccc1)C(C)C	0	0	0	0	0	0
CCOC(=O)CSc1nc2cc(C(=O)N3CCCC3)ccc2c(=O)n1Cc1ccccc1	0	0	0	0	0	0
CCc1ccccc1N(CC(=O)N/N=C/c1ccc(OC(=O)OC)c(OC)c1)S(C)(=O)=O	0	0	0	50.0	0	0
CC(CC(=O)O)CC1=NS(=O)(=O)c2ccccc2N1 (centres undefined)	0	0	0	0	0	0
CCCCNC(=O)C1=C(N)C(C(=O)Nc2ccc(C)c(S(=O)(=O)N3CCCCC3)c2)SC1=Nc1ccc(C)cc1C (centres undefined)	0	0	0	79.3	0	0
C/C(Cn1nnc([N+](=O)[O-])n1)=N\NC(=O)c1ccc(Cl)c(Cl)c1	0	0	0	0	0	0
COc1ccc(NC(=O)c2cc(Cl)ccc2NC(=O)c2ccco2)c(OC)c1	0	0	0	94.1	72.8	0
COc1ncnc2sc(-c3ccccc3)cc12	0	0	0	0	76.5	0
Cc1cc(C)cc(-c2nnc(SCC(=O)N3CCN(C(=O)c4ccco4)CC3)o2)c1	0	0	2	0	0	0
O=c1c2ccccc2nc(-c2ccc(Br)cc2)n1Cc1ccccc1	0	-	0	82.7	0	-
CSc1cccc(NC(=O)C2CCN(S(C)(=O)=O)CC2)c1	0	0	0	0	0	0
CCn1c(N2CCN(S(=O)(=O)c3ccccc3C(F)(F)F)CC2)nc2ccccc21	0	0	0	0	68.9	0
O=C(N1CCN(c2ccccc2)CC1)C1(c2cccs2)CCOCC1	-	0	-	-	-	0
Clc1ccc(OCCn2c(-c3ccco3)nc3ccccc32)cc1	0	0	0	55.6	58.7	0
COCCNC(=O)C1CC(c2cccc(OC)c2)=NO1 (centres undefined)	0	0	0	0	0	0
O=C(Cn1nc(C(F)(F)F)c2c1CCCC2)NC1CCCC1	0	-	0	0	0	-
CCN(CC)c1ccc(/C=c2\sc3nnc(-c4ccccc4Cl)n3c2=O)cc1	0	0	0	0	0	0
O=C(C[n+]1cccc(NC(=O)c2ccccc2)c1)c1ccc(NC(=O)c2ccccc2)cc1	0	-	0	0	0	-
CCCCC(=O)Nc1cccc(NC(=O)c2ccc3c(c2)OCO3)c1	0	0	0	0	0	0
O=C(NNC(=O)C1CC(c2cccnc2)=NO1)Nc1cccc(F)c1 (centres undefined)	0	0	0	0	0	0
CCN(CC)C(=O)CN1C(=O)C2(OCC(C)(c3ccccc3)CO2)c2ccccc21 (centres undefined)	0	0	0	77	86	0
O=C(Oc1cccc(N2C(=O)CCC2=O)c1)C1CC(=O)N(c2ccc(F)cc2)C1 (centres undefined)	0	0	0	0	0	0
CCC1(C)Cc2c(sc(NC(=O)CCC(=O)O)c2C#N)CO1 (centres undefined)	0	0	0	0	0	0
O=c1c(F)cn(C2CCCO2)c(=O)n1Cc1ccccc1F (centres undefined)	0	0	0	0	84	0
COc1ccc(CNC(=O)C2CCCN(S(=O)(=O)c3c(C)n[nH]c3C)C2)cc1 (centres undefined)	0	0	0	0	0	0
CCC(NC(=O)Nc1nnc(C(F)(F)F)s1)(C(F)(F)F)C(F)(F)F	0	0	0	70.6	0	107.3
